According to PubChem BioAssay (NCI):
Compounds without any hit were thinned out: in the full panel of roughly 79,000, 15% have a hit. A number with no mark means an inactive call. Active and inactive are the calls of the source. Cut-off read from the data, not from the text of the source: active = growth inhibition above about 70%; inactive = the rest.

What was measured:
[1] = NCI Yeast Anticancer Drug Screen. Data for the rad50 strain (AID 155);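 note: 0% = growth of vehicle-only cultures of the same strain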; conditions: S. cerevisiae rad50 strain growth inhibition, stronger effect = higher value
Method in brief: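 A DNA repair-deficient yeast mutant serves as the test organism; compound-induced growth inhibition is calculated against vehicle-treated cells.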

[2] = NCI Yeast Anticancer Drug Screen. Data for the mec2-1 strain (AID 157); conditions: S. cerevisiae mec2-1 strain, stronger effect = higher value
Method in brief: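 Using mec2-1 yeast: add compound, measure growth, express inhibition versus vehicle-treated cultures.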

[3] = NCI Yeast Anticancer Drug Screen. Data for the sgs1 mgt1 strain (AID 161);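 note: 0% = growth of cultures given vehicle only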; conditions: S. cerevisiae sgs1 mgt1 strain, stronger effect = higher value
Method in brief: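 This yeast growth screen uses a strain with defined DNA-repair lesions; compound-treated growth is compared with vehicle-treated growth.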

[4] = NCI Yeast Anticancer Drug Screen. Data for the cln2 rad14 strain (AID 165);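 note: 0% = growth equal to vehicle treated cultures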; conditions: S. cerevisiae cln2 rad14 strain, stronger effect = higher value
Method in brief: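 Yeast strain cln2 rad14, bearing defects in cell cycle control and DNA repair, serves as the test system; values reflect growth inhibition compared with vehicle.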

[5] = NCI Yeast Anticancer Drug Screen. Data for the bub3 strain (AID 167); conditions: S. cerevisiae bub3 mutant strain, stronger effect = higher value
Method in brief: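 Inhibition values come from growth of compound-treated mutant yeast normalised to vehicle-treated controls.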

[6] = NCI Yeast Anticancer Drug Screen. Data for the mlh1 rad18 strain (AID 175); conditions: S. cerevisiae mlh1 rad18 strain growth inhibition, stronger effect = higher value
Method in brief: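 Steps: expose repair-defective yeast to compound; measure growth; express inhibition against vehicle-treated controls.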

[7] = at 5.0 µM (retest, dose inferred, filed as 0.5)
[8] = at 50.0 µM (retest, dose inferred, filed as 5.0)

Row | SMILES | growth inhibition [1, 7] | growth inhibition [1, 8] | growth inhibition ([1]; at 50.0 µM) | growth inhibition [2, 7] [%] | growth inhibition [2, 8] | growth inhibition ([2]; at 50.0 µM) | growth inhibition [3, 7] | growth inhibition [3, 8] | growth inhibition ([3]; at 50.0 µM) | growth inhibition [4, 7] [%] | growth inhibition [4, 8] | growth inhibition ([4]; at 50.0 µM) | growth inhibition [5, 7] | growth inhibition [5, 8] | growth inhibition ([5]; at 50.0 µM) | growth inhibition [6, 7] | growth inhibition [6, 8] | growth inhibition ([6]; at 50.0 µM)
1 | CCN(CC)CCNc1ccc(C)c2sc3cccc(O)c3c(=O)c12 | 86% (active) | 99% (active) | 99.2% (active) | 3 | 72% (active) | 99.7% (active) | 15% | 96% (active) | 99.5% (active) | 2 | 85% (active) | 55.5% | 10% | 96% (active) | 99.5% (active) | 12% | 99% (active) | 99.3% (active)
2 | Nc1ccccc1C(=O)NCCc1c[nH]c2ccccc12 | 1% | 34% | 6.35% | -3 | 6% | 11.8% | 4% | 40% | 33.8% | -5 | 27% | 66.6% | -7% | 18% | 48.5% | 3% | 38% | 7%
3 | CCCCCCCCCCCCCCCCNCCCN(C)CCCN | -1% | 98% (active) | 88.5% (active) | -19 | 98% (active) | 93.5% (active) | 2% | 97% (active) | 93.3% (active) | -26 | 97% (active) | 92% (active) | -26% | 97% (active) | 92.4% (active) | -68% | 97% (active) | 90.3% (active)
4 | O=[N+]([O-])CCc1ccco1 | 3% | 0% | 74.8% (active) | 1 | -1% | 73.2% (active) | 2% | 2% | 47.4% | 3 | 0% | 56.2% | 4% | -4% | 95.2% (active) | 0% | -1% | 44.1%
5 | NC(=O)C(=O)N/N=C/c1ccc([N+](=O)[O-])o1 | 14% | 49% | 32.4% | 6 | 31% | 25.4% | 2% | 42% | 71.7% (active) | -1 | 18% | 2.8% | 37% | 35% | 14.3% | 16% | 65% | 56.1%
6 | CC(CCCN(C)Cc1ccccc1)Nc1ccnc2cc(Cl)ccc12 (configuration not stated) | 88% (active) | 99% (active) | 99% (active) | 53 | 100% (active) | 98.3% (active) | 99% (active) | 99% (active) | 99.5% (active) | 41 | 99% (active) | 99.4% (active) | 86% (active) | 99% (active) | 99.5% (active) | 99% (active) | 99% (active) | 98% (active)
7 | CC(=O)c1ccc2c(c1)CC1(C2)Cc2ccccc2C1=O (configuration not stated) | -5% | -16% | -2.15% | -1 | 0% | 1.15% | 11% | 24% | 7.8% | 2 | -13% | -10.6% | 25% | 84% (active) | 84.3% (active) | -4% | -9% | 10%
8 | CN1C(=O)C(Cl)(C(Cl)(Cl)S(=O)(=O)O)C(=O)c2ccccc21 (configuration not stated) | -3% | 95% (active) | 42% | 1 | 99% (active) | 18.3% | 1% | 98% (active) | -8.1% | 3 | 96% (active) | 34.5% | 0% | 97% (active) | 4.2% | -1% | 97% (active) | 27.5%
9 | COc1ccc(-c2c(-c3ccccc3)c(C)nc3nc(SC)nc(SC)c23)cc1OC | 24% | 95% (active) | 95% (active) | 0 | 96% (active) | 95% (active) | 12% | 97% (active) | 94.2% (active) | -2 | 92% (active) | 94.7% (active) | -20% | 94% (active) | 94.6% (active) | 2% | 96% (active) | 94.6% (active)
